Bioassay records: PubChem BioAssay, National Center for Advancing Translational Sciences (NCATS)
The list is not random: actives were taken first. Their share in the collection is about 1.5%.
TrxR1 substrate: rat thioredoxin reductase 1 substrate activity; O89049; purified TrxR1 substrate turnover, NADPH consumption readout; Potency, µM (highest dose often 114 µM); 390,000 tested, 0.01% active; AID 588456; further: nearly all actives have a fitted effect of over 50% in size
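Rat TrxR1, dispensed at 90 nM, was prereduced with 400 uM NADPH (final) for 5 min at ~22 deg C, then incubated with compound 15 min before 400 uM selenite. A first-read NADPH fluorescence drop versus no-compound background flagged substrates.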
Eya2 inh: blocks the phosphatase activity of human Eya2; 330,000 tested, 0.006% active; recombinant Eya2, OMFP fluorescence dephosphorylation (OMFP is methylfluorescein phosphate); Potency, µM (series often up to 76.9 µM), most hits filed as inhibitors
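Eya2 protein (added as 0.2 uM solution) was preincubated with compound for 10 min at ambient temperature in 50 mM HEPES pH 7.5, 50 mM NaCl, 5 uM MgCl2, 0.05% BSA, 1 mM DTT. OMFP (added at 50 uM) then reacted 10 min; fluorescence read at 485/525 nm.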
TrxR1 inh: inhibitors of rat thioredoxin reductase 1; recombinant rTrxR1, NADPH fluorescence consumption, selenite substrate; Potency, µM (top dose mostly 114 µM), actives largely listed as inhibitors; 390,000 tested, 1% active; AID 588453; further: nearly all actives have a fitted effect of over 65% in size
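Rat TrxR1 (90 nM in the dispensed reagent) was pre-reduced with 400 uM NADPH for 5 min at room temperature, then incubated with compound for 15 min. After 400 uM selenite was added, NADPH fluorescence (Ex 340/Em 450 nm) was followed for 8 min.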
CtBP-E1A inh: CtBP/E1A binding inhibition; activity change, % (test concentration not listed); AlphaScreen GST-E1A/His-CtBP binding, 1536-well; stronger effect = lower value; AID 651724; 340,000 tested, 0.49% active; in the data active means activity change below about -65%; inconclusive means mostly about -30% to -63%
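Steps: dispense buffer (Tris pH 8.0, NaCl 300 mM, TCEP 1 mM, BSA, Tween 20); add 5X protein mix (GST-E1A, His-CtBP, 125 nM each); pin 23 nL compound; 2 h at 37 °C, dark; add 5X beads (50 ug/mL); 1 h; read.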
GALK inh: blocks human galactokinase activity | P51570 | Potency, µM (series often up to 57.5 µM), hits mostly inhibitors | Purified GALK, Kinase-Glo residual ATP luminescence | 270,000 tested, 0.007% active
Target sequence (P51570 whole entry, looked up): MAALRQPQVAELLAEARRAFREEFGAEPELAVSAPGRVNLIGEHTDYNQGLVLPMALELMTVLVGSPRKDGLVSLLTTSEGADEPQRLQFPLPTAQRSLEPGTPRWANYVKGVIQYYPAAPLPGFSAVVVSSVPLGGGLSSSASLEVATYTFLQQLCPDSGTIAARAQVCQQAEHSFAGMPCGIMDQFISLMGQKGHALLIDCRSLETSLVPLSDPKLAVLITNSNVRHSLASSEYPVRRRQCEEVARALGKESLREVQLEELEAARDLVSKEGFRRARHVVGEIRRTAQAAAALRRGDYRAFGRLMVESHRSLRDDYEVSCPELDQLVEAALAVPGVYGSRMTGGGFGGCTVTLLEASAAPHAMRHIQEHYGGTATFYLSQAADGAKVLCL
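Kinase-Glo Plus luminescence measured ATP left after a 1 h room-temperature reaction. The reaction used 5 nM GALK, 100 uM galactose and 35 uM ATP at pH 8.0 (20 mM HEPES, 5 mM MgCl2, 60 mM NaCl, 1 mM DTT, 0.01% BSA).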
Six1-Eya2 blk: Six1/Eya2 interaction inhibition; Q15475+O00167; AlphaScreen GST-Six1/His-Eya2 binding, biochemical; stronger effect = lower value; activity change, % (concentration not given with the values); 360,000 tested, 0.56% active; AID 651725; in the data active means activity change below about -65%; inconclusive means mostly about -30% to -63%
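AlphaScreen with GST-Six1 and His-Eya2 (5X mix: 250 nM and 500 nM), glutathione donor and nickel acceptor beads; buffer 50 mM Tris pH 8.0, 300 mM NaCl, 1 mM TCEP; 1 h at 37 C in the dark.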
Numbers stand for hits; – = inactive; ? = inconclusive; · = no result given; [ ] = dose if it differs, or a comment. Unless noted, the call rests on the fitted dose curve; in most records, active means well fitted curve in the direction sought with a large enough effect; inconclusive means small, poorly fitted or top-dose-only effect, or another doubt; inactive means no such curve, though single readings can be large; an effect the other way counts as inactive or inconclusive.

SMILES | TrxR1 substrate | Eya2 inh | TrxR1 inh | CtBP-E1A inh | GALK inh | Six1-Eya2 blk
CC1CCCC(C)N1C(=O)COC(=O)/C=C/c1ccc(Br)o1 (stereo not given) | – | – | 35µM | ? | · | –
O=C(Nc1nc(-c2ccccn2)cs1)C1CC(=O)N(c2ccc3c(c2)OCCO3)C1 (stereo not given) | – | – | – | – | – | -86
CCOc1ccc(NC(=S)NC(=O)/C=C/c2ccco2)cc1 | – | – | – | – | – | –
CC(=O)C1=C(c2ccccc2)OC(N)=C(C#N)C1c1ccccc1C (stereo not given) | – | – | – | – | – | –
CCN(CC)c1cc(NCCO)c([N+](=O)[O-])c2nonc12 | – | – | – | – | – | –
CCCc1cc(=O)oc2cc(C)cc(OCC(=O)Nc3ccc(S(N)(=O)=O)cc3)c12 | – | – | 20µM | · | – | –
C/C(=N\NC(=S)NCc1ccccc1)c1ccco1 | – | – | 79.4µM | – | – | –
Cc1nc2ccccc2c(=O)n1NC(=O)/C=C/c1ccc(Br)cc1 | – | – | – | -65.5 | – | –
O=C(CCNS(=O)(=O)c1ccc2c(c1)CCN2C(=O)C1CC1)N1CCN(c2ccc(F)cc2)CC1 | – | · | – | · | · | ·
O=C(Nc1ccc(Cc2ccncc2)cc1)c1cccc([N+](=O)[O-])c1 | – | – | – | · | – | –
CCNC(=S)N=Nc1c(O)[nH]c2ccc([N+](=O)[O-])cc12 | – | – | – | -87.2 | – | -83.9
Cn1c(N)c(C(=O)COC(=O)c2cc(-c3ccco3)nc3ccccc23)c(=O)n(C)c1=O | – | – | 13µM | ? | · | ?
O=C(O)CCc1ccc(-c2ccccc2)n1-c1ccc(C(=O)O)cc1 | – | – | 79.4µM | · | – | –
Cc1cc(Cl)ccc1OCC(=O)Nc1c(C(=O)c2ccccc2)oc2ccccc12 | – | · | – | · | · | ·
Cc1nnc(SCC2=C(C(=O)O)N3C(=O)C(NC(=O)COc4ccc(F)cc4)C3SC2)s1 (stereo not given) | – | – | 3.98µM | – | · | –
CCCCC(CC)CNC(=O)CN(C)S(=O)(=O)c1ccc2c(c1)c(=O)n(C)c(=O)n2C (stereo not given) | – | · | – | · | · | ·
CCOc1ccccc1CNC(=O)c1ccc2nc(CCc3ccccc3)oc2c1 | – | · | – | · | · | ·
O=C(CSc1ccc(-c2ccco2)nn1)c1ccccc1 | – | – | 28.2µM | – | – | –
N#Cc1ccccc1NC(=O)COC(=O)c1cccs1 | – | – | – | – | · | –
O=[N+]([O-])c1cc(Br)c(OCc2nnc(-c3ccccc3)o2)c(Br)c1 | – | – | – | · | – | –
O=C1S/C(=C\c2ccc(N3CCOCC3)o2)C(=O)N1Cc1c(F)cccc1Cl | – | – | 2.5µM | – | – | –
COc1cccc(C2CC(=O)Nc3c2c(=O)n(C)c2nc4ccccc4n32)c1OC (stereo not given) | – | · | – | · | · | ·
CCN1CCN(C(c2ccc(SC)cc2)c2c(O)cc(C)n(CCOC)c2=O)CC1 (stereo not given) | – | · | 25µM | · | · | ·
CSc1oc(-c2ccc(F)cc2)nc1S(=O)(=O)c1ccc(Br)cc1 | – | · | – | · | · | ·
Cc1ccc(S(=O)(=O)Nc2cc(Cl)c3oc4c(c3c2)C(=O)CC(C)(C)C4)cc1 | – | · | – | · | · | ·
SMILES | TrxR1 substrate | Eya2 inh | TrxR1 inh | CtBP-E1A inh | GALK inh | Six1-Eya2 blk
COc1ccc(S(=O)(=O)c2cn(C)c3cc(N4CCCCCC4)c(F)cc3c2=O)cc1 | – | · | – | · | · | ·
O=C(/C=C/c1ccc(Br)o1)NC(c1ccccc1)c1ccccc1 | – | – | 20µM | – | – | –
COc1ccc2o/c(=N/NC(=O)c3cccs3)c(C(N)=O)cc2c1 | – | – | – | -83.0 | – | ?
CC(C)OCCCNC(=O)CCCN1C(=O)CCn2nc(-c3cccn3C)cc21 | – | · | – | · | · | ·
O=S(NCc1ccccc1)C12CC3CC(CC(C3)C1)C2 (stereo not given) | – | – | – | – | – | –
Cc1cc(C)n2c(NC3CCCCC3)c(-c3ccccn3)nc2n1 | · | · | · | ? | · | -78
CCOC(=O)c1oc2ccccc2c1NC(=O)CCl | – | – | 22.4µM | · | – | –
COc1cc2c(NC3CCN(C)CC3)nc(N3CCCN(C)CC3)nc2cc1OCC1CCCNC1 (stereo not given) | – | · | 32µM | · | · | ·
CCOC(=O)c1cc(CC)sc1NC(=O)CN1CCN(C(=O)c2ccco2)CC1 | – | – | 35µM | – | – | –
Cc1nnnn1/C(=C\c1ccccc1)C(=O)OCC(=O)NC1CCCCC1 | – | – | ? | – | · | –
O=C(CCNc1ccc(Br)cc1)c1cccc([N+](=O)[O-])c1 | – | – | 16µM | ? | – | ?
Cc1ccc(NC(=O)N2CCN(c3nnc(C)c4c(C)n(-c5ccccc5)nc34)CC2)cc1Cl | – | · | – | · | · | ·
O=C(CN1C(=O)C(=O)N(Cc2ccco2)C1=O)c1c[nH]c2ccccc12 | – | – | 14.1µM | – | · | ?
O=C(Cn1nc(-c2ccco2)ccc1=O)Nc1ccc(Br)cc1 | – | – | 39.8µM | – | – | –
O=c1cc(-c2ccc(O)c(-c3c(O)cc(O)c4c(=O)cc(-c5ccc(O)cc5)oc34)c2)oc2cc(O)cc(O)c12 | – | – | – | -68 | · | –
COC(=O)N1C(=O)[C@](CC(C)C)(c2ccccc2)N1C(=O)OC | – | – | 2µM | – | · | –
COc1ccc(N2CCN(C(=O)CSc3nc(-c4ccc(C(C)C)cc4)no3)CC2)cc1 | – | · | – | · | · | ·
Cc1cc(C)cc(N(CC(=O)NCc2ccccc2Cl)S(=O)(=O)c2c(C)noc2C)c1 | – | · | – | · | · | ·
COC(=O)c1sc(N)c(C(=O)OC)c1Cn1ncc(Cl)c(Cl)c1=O | – | – | 2.5µM | – | – | –
COc1ccc(C2c3ccc(O)cc3Oc3ncn(Cc4ccco4)c(=N)c32)cc1 (stereo not given) | – | – | 50µM | – | – | –
Cc1ccc(NC(=O)Cn2c(=O)n(Cc3ccccc3)c(=O)c3c(C)c(C(=O)N(C)C)sc32)c(C)c1 | – | · | – | · | · | ·
Cc1ccc(CONC(=O)c2cccc([N+](=O)[O-])c2)cc1 | – | – | – | – | · | –
Cc1ccc(C(=O)NC(=S)NNC(=O)c2ccccc2O)cc1 | – | – | – | – | – | -87.7
Cc1cc(NC(=O)CSc2nnc(CNC(=O)c3c(F)cccc3F)o2)no1 | – | – | – | -80.1 | – | ?
